Out of some 5,500 compounds screened, about 2,000 (36%) were called active. Another 18% or so got no clear call; they are omitted. Rule as the data show it: active = normalized growth mostly below about 0.91 (no sharp cut-off); inconclusive = no clear call, values can overlap the other calls; inactive = mostly above about 0.92. The list shows a part of the results.
Assay: chemical genetic growth profiling, strain panel (AID 1159580);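 also: tested at 20 µM; growth read once vehicle control cultures reached saturation at 30 °C; 1 = growth at the plate median or of vehicle wells; lower values mean less growth of the strain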
Details: growth OD

Measured: normalized growth

Nc1ncn([C@@H]2O[C@H](CO)[C@@H](O)[C@H]2O)c(=O)n1
inactive: S. cerevisiae deletion strains, locus YJR066W, strain TOR1, stronger effect = lower value 0.948 | S. cerevisiae deletion strains, locus YKL009W, strain mrt4, stronger effect = lower value 1 | S. cerevisiae deletion strains, locus YKL068W, stronger effect = lower value 0.997 | S. cerevisiae deletion strains, locus YKL085W, strain MDH1 (second series), stronger effect = lower value 0.989 | S. cerevisiae deletion strains, locus YKL085W, strain MDH1, stronger effect = lower value 0.989 | S. cerevisiae deletion strains, locus YKL160W, strain elf1, stronger effect = lower value 0.99 | S. cerevisiae deletion strains, locus YKL190W, strain CNB1, stronger effect = lower value 1.01 | S. cerevisiae deletion strains, locus YKR001C, strain vps1, stronger effect = lower value 1.02 | S. cerevisiae deletion strains, locus YKR026C, strain gcn3, stronger effect = lower value 1.07 | S. cerevisiae deletion strains, locus YKR091W, strain srl3, stronger effect = lower value 0.967 | S. cerevisiae deletion strains, locus YLL001W, strain dnm1, stronger effect = lower value 0.952 | S. cerevisiae deletion strains, locus YLL026W, stronger effect = lower value 0.997 | S. cerevisiae deletion strains, locus YLL041C, strain sdh2, stronger effect = lower value 0.989 | S. cerevisiae deletion strains, locus YLR027C, strain aat2, stronger effect = lower value 0.985 | S. cerevisiae deletion strains, locus YLR039C, strain RIC1, stronger effect = lower value 1.01 | S. cerevisiae deletion strains, locus YLR058C, strain SHM2, stronger effect = lower value 1.02 | S. cerevisiae deletion strains, locus YLR102C, strain apc9, stronger effect = lower value 0.993 | S. cerevisiae deletion strains, locus YLR113W, strain HOG1, stronger effect = lower value 0.951 | S. cerevisiae deletion strains, locus YLR221C, strain rsa3, stronger effect = lower value 1.01 | S. cerevisiae deletion strains, locus YLR258W, strain gsy2, stronger effect = lower value 0.992 | S. cerevisiae deletion strains, locus YLR262C, strain YPT6 (second series), stronger effect = lower value 0.955 | S. cerevisiae deletion strains, locus YLR262C, strain YPT6, stronger effect = lower value 1.06 | S. cerevisiae deletion strains, locus YLR268W, strain sec22, stronger effect = lower value 0.99 | S. cerevisiae deletion strains, locus YLR320W, strain mms22, stronger effect = lower value 1 | S. cerevisiae deletion strains, locus YLR330W, strain CHS5, stronger effect = lower value 1 | S. cerevisiae deletion strains, locus YLR342W, strain FKS1 (second series), stronger effect = lower value 1 | S. cerevisiae deletion strains, locus YLR342W, strain FKS1, stronger effect = lower value 0.932 | S. cerevisiae deletion strains, locus YLR357W, strain rsc2, stronger effect = lower value 1.01 | S. cerevisiae deletion strains, locus YLR370C, strain arc18, stronger effect = lower value 0.985 | S. cerevisiae deletion strains, locus YLR371W, strain rom2, stronger effect = lower value 0.994 | S. cerevisiae deletion strains, locus YLR384C, strain iki3, stronger effect = lower value 0.974 | S. cerevisiae deletion strains, locus YLR418C, strain cdc73, stronger effect = lower value 0.973 | S. cerevisiae deletion strains, locus YML016C, strain PPZ1, stronger effect = lower value 1.01 | S. cerevisiae deletion strains, locus YML032C, strain rad52, stronger effect = lower value 0.998 | S. cerevisiae deletion strains, locus YML120C, strain ndi1, stronger effect = lower value 0.986 | S. cerevisiae deletion strains, locus YML124C, strain tub3, stronger effect = lower value 1 | S. cerevisiae deletion strains, locus YMR058W, strain fet3, stronger effect = lower value 0.989 | S. cerevisiae deletion strains, locus YMR078C, strain ctf18, stronger effect = lower value 0.992 | S. cerevisiae deletion strains, locus YMR125W, strain sto1, stronger effect = lower value 0.962 | S. cerevisiae deletion strains, locus YMR129W, stronger effect = lower value 0.996 | S. cerevisiae deletion strains, locus YMR205C, strain PFK2, stronger effect = lower value 0.967 | S. cerevisiae deletion strains, locus YMR223W, strain ubp8, stronger effect = lower value 0.989 | S. cerevisiae deletion strains, locus YMR231W, strain pep5, stronger effect = lower value 0.985 | S. cerevisiae deletion strains, locus YMR307W, strain GAS1, stronger effect = lower value 0.982 | S. cerevisiae deletion strains, locus YNL067W, strain RPL9B, stronger effect = lower value 1.02 | S. cerevisiae deletion strains, locus YNL071W, strain lat1, stronger effect = lower value 1.01 | S. cerevisiae deletion strains, locus YNL153C, strain GIM3, stronger effect = lower value 1.04 | S. cerevisiae deletion strains, locus YNL183C, strain NPR1, stronger effect = lower value 0.935 | S. cerevisiae deletion strains, locus YNL209W, strain ssb2, stronger effect = lower value 0.997 | S. cerevisiae deletion strains, locus YNL233W, strain BNI4, stronger effect = lower value 1.03 | S. cerevisiae deletion strains, locus YNL248C, strain rpa49, stronger effect = lower value 0.951 | S. cerevisiae deletion strains, locus YNL250W, strain rad50, stronger effect = lower value 1.01 | S. cerevisiae deletion strains, locus YNL271C, strain bni1, stronger effect = lower value 1 | S. cerevisiae deletion strains, locus YNL298W, strain CLA4, stronger effect = lower value 1 | S. cerevisiae deletion strains, locus YNL307C, strain MCK1, stronger effect = lower value 0.998 | S. cerevisiae deletion strains, locus YNL322C, strain KRE1 (second series), stronger effect = lower value 0.978 | S. cerevisiae deletion strains, locus YNL322C, strain KRE1, stronger effect = lower value 1.01 | S. cerevisiae deletion strains, locus YNR049C, strain mso1, stronger effect = lower value 0.968 | S. cerevisiae deletion strains, locus YNR052C, strain pop2, stronger effect = lower value 0.993 | S. cerevisiae deletion strains, locus YOL006C, strain TOP1, stronger effect = lower value 1.07 | S. cerevisiae deletion strains, locus YOL012C, strain htz1 0.991 | S. cerevisiae deletion strains, locus YOL147C, strain pex11, stronger effect = lower value 1 | S. cerevisiae deletion strains, locus YOR001W, strain rrp6, stronger effect = lower value 0.976 | S. cerevisiae deletion strains, locus YOR061W, strain CKA2, stronger effect = lower value 1.02 | S. cerevisiae deletion strains, locus YOR069W, strain VPS5, stronger effect = lower value 1.01 | S. cerevisiae deletion strains, locus YOR070C, strain gyp1, stronger effect = lower value 0.99 | S. cerevisiae deletion strains, locus YOR080W, strain dia2, stronger effect = lower value 0.967 | S. cerevisiae deletion strains, locus YOR083W, strain WHI5, stronger effect = lower value 0.968 | S. cerevisiae deletion strains, locus YOR106W, strain vam3, stronger effect = lower value 0.959 | S. cerevisiae deletion strains, locus YOR136W, strain idh2, stronger effect = lower value 1 | S. cerevisiae deletion strains, locus YOR144C, strain elg1, stronger effect = lower value 0.99 | S. cerevisiae deletion strains, locus YOR184W, strain ser1, stronger effect = lower value 0.996 | S. cerevisiae deletion strains, locus YOR231W, strain MKK1, stronger effect = lower value 0.974 | S. cerevisiae deletion strains, locus YOR265W, strain rbl2, stronger effect = lower value 0.989 | S. cerevisiae deletion strains, locus YOR270C, strain vph1, stronger effect = lower value 0.958 | S. cerevisiae deletion strains, locus YOR290C, strain snf2, stronger effect = lower value 1.01 | S. cerevisiae deletion strains, locus YOR316C, strain cot1, stronger effect = lower value 0.997 | S. cerevisiae deletion strains, locus YPL051W, strain arl3, stronger effect = lower value 0.992 | S. cerevisiae deletion strains, locus YPL078C, strain atp4, stronger effect = lower value 0.958 | S. cerevisiae deletion strains, locus YPL106C, strain sse1, stronger effect = lower value 0.978 | S. cerevisiae deletion strains, locus YPL240C, strain hsp82, stronger effect = lower value 0.986 | S. cerevisiae deletion strains, locus YPL241C, strain CIN2, stronger effect = lower value 1.01 | S. cerevisiae deletion strains, locus YPL256C, strain CLN2, stronger effect = lower value 0.975 | S. cerevisiae deletion strains, locus YPR119W, strain clb2, stronger effect = lower value 0.99 | S. cerevisiae deletion strains, locus YPR141C, strain kar3, stronger effect = lower value 0.99 | S. cerevisiae deletion strains, locus YPR163C, strain tif3, stronger effect = lower value 0.998 | S. cerevisiae deletion strains, locus YPR167C, strain met16, stronger effect = lower value 0.994 | S. cerevisiae deletion strains, strain wtn01, stronger effect = lower value 1.01 | S. cerevisiae strains, strain wild type, stronger effect = lower value 1.01

Reference: PubChem BioAssay AID1159580 (chemical genetic matrix, 2015)
